# Where “and” joins values, the source holds several entries; their conditions need not be identical. Identical values can stand only once. Inconclusive results are not listed. For part of these data: Entries with a potency or affinity are not part of this list. Calls of active or inactive are those of the source.
# Columns and labels:
# [1] = target: T1, Hexokinase-4 (Homo sapiens) + Glucokinase regulatory protein (Homo sapiens) (UniProt P35557+Q14397); assay: qHTS assay for inhibitors of recombinant human GCK-GKRP interaction: Diaphorase-coupled assay (AID 743205; active means well fitted curve in the direction sought with a large enough effect; an effect the other way counts as inactive or inconclusive); conditions: G6PDH/diaphorase resorufin fluorescence; series mostly up to 57.5 µM
# Outline: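 GST-GCK (10 nM) with FLAG-GKRP (10 nM), 5 mM glucose and 0.4 mM ATP in pH 7.6 Hepes; compounds preincubated 20 min with substrate. G6PDH/diaphorase coupling converts resazurin to resorufin, read kinetically (ex 525/em 590 nm) for 30 min.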
# [2] = target: T1, Hexokinase-4 (Homo sapiens) + Glucokinase regulatory protein (Homo sapiens); assay: qHTS assay for inhibitors of recombinant human GCK-GKRP interaction: ADP-Glo assay (AID 743206; active means well fitted curve in the direction sought with a large enough effect; an effect the other way counts as inactive or inconclusive;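 further: plate controls were DMSO plus enzyme for no effect and no enzyme for full effect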); conditions: ADP-Glo luminescence, 60 min, 0% = vehicle-only wells with enzyme present; series mostly up to 76.9 µM
# Outline: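 Pin-transferred compounds meet a 15 nM GST-GCK/15 nM FLAG-GKRP/2 uM S6P mix (dispense concentrations). ATP is then added to 0.4 mM final with 5 mM glucose, and the reaction runs 60 min at room temperature. ADP is quantified luminescently.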
# [3] = target: T1, Hexokinase-4 (Homo sapiens) + Glucokinase regulatory protein (Homo sapiens); assay: qHTS assay for inhibitors of recombinant human GCK-GKRP interaction: HTRF assay (AID 743207; active means well fitted curve in the direction sought with a large enough effect; an effect the other way counts as inactive or inconclusive;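 further: 0% = DMSO with GCK present and -100% = DMSO wells lacking GCK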); conditions: recombinant GCK-GKRP HTRF binding, 60 min; series mostly up to 57.5 µM
# Outline: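 GST-GCK and FLAG-GKRP (5 nM each) were combined with 2 uM S6P in pH 7.1 Hepes/MgCl2/KCl/DTT buffer, then compound and anti-FLAG XL665/anti-GST K antibodies were added. After 60 min at room temperature, HTRF 665/615 nm emission was read.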
# [4] = qHTS Assay for Identifying Gametocytocidal Compounds (AID 743244; active means well fitted curve in the direction sought with a large enough effect; an effect the other way counts as inactive or inconclusive; further: potency means the concentration at half of the fitted maximal effect;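 on max response: on the % scale 0 is the no-effect control and ±100 the full control effect; actives lower the fluorescent signal which means gametocytes are killed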); conditions: P. falciparum 3D7 stage III-V gametocytes, alamarBlue, 72 h; max response: stronger effect = lower value
# Outline: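 Viability read-out was resazurin reduction (alamarBlue, 24 h) measured at Ex 525/Em 598 nm. Beforehand, late-stage (III-V) 3D7 P. falciparum gametocytes at 20,000 cells/well were incubated with compound 72 h at 37C under 5% CO2.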
# [5] = qHTS profiling of the MIPE4 collection as inhibitors of Plasmodium falciparum (3D7) proliferation (AID 743344);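 further: scaled between DMSO vehicle wells and 0.29 µM artemisinin as full inhibition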; conditions: P. falciparum 3D7 in erythrocytes, SYBR Green DNA fluorescence, 72 h; at 28.5 µM (top of the series) unless noted
# Outline: (§1)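 Parasite DNA was quantified by SYBR Green I fluorescence (ex 485, em 535 nm) after overnight lysis in saponin/Triton buffer at room temperature. Cultures at 0.3% parasitemia and 2.5% hematocrit were first exposed to compound for 72 h at 37 C; signals were normalised to artemisinin (0.29 uM) and vehicle wells.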
# [6] = qHTS profiling of the MIPE4 collection as inhibitors of Plasmodium falciparum (DD2) proliferation (AID 743345); conditions: P. falciparum Dd2 in erythrocytes, SYBR Green DNA, 72 h; at 28.5 µM (top of the series) unless noted
# Outline: as §1
# [7] = qHTS profiling of the MIPE4 collection as inhibitors of Plasmodium falciparum (HB3) proliferation (AID 743347);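 further: plate controls were DMSO vehicle wells for no effect and artemisinin wells for full effect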; conditions: P. falciparum HB3 in erythrocytes, SYBR Green DNA, 72 h; at 28.5 µM (top of the series) unless noted
# Outline: as §1
# [8] = Ebola virus entry assay, green fluorescence channel
# [9] = Ebola virus entry assay, blue channel fluorescence
# [10] = Ebola virus entry assay, ratio channel
# [11] = Ebola virus entry assay, green channel fluorescence
# [12] = qHTS assay for cell viability of HEK293 cells (AID 743288; active means well fitted curve in the direction sought with a large enough effect; an effect the other way counts as inactive or inconclusive; further: nearly all actives have a fitted effect of over 50% in size; further: potency means the concentration at half of the fitted maximal effect; on max response: on the % scale 0 is the no-effect control and ±100 the full control effect); conditions: ATP luminescence (CellTiter-Glo), 18 h; max response: stronger effect = lower value
# Outline: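 After 18 h compound exposure at 37 C, parental HEK293 cells (2,000/well) are lysed with CellTiter-Glo and luminescence is read following 30 min at room temperature.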
# [13] = qHTS assay for cell viability of the p53RE-bla HCT-116 cell line (AID 743292; active means well fitted curve in the direction sought with a large enough effect; an effect the other way counts as inactive or inconclusive; further: on the % scale 0 is the no-effect control and ±100 the full control effect; nearly all actives have a fitted effect of over 55% in size); conditions: p53RE-bla HCT-116 viability, ATP luminescence, 16 h; series mostly up to 95 µM
# Outline: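 Luminescent ATP quantitation (CellTiter-Glo) served as the viability read-out; reagent was added after 16 h compound exposure at 37 C and read after 30 min at room temperature. Cells: p53RE-bla HCT-116, 4,000 per well.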
# [14] = qHTS profiling for inhibitors of Plasmodium falciparum (3D7) proliferation (AID 743322);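 further: infected erythrocytes exposed to compound for 72 h before lysis; 100% = DMSO vehicle wells and 0% = 0.29 µM artemisinin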; conditions: P. falciparum 3D7 proliferation; at 28.7 µM (top of the series)
# Outline: as §1
# [15] = qHTS profiling for inhibitors of Plasmodium falciparum (DD2) proliferation (AID 743323); conditions: lower = more inhibition; at 28.7 µM (top of the series)
# Outline: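 1536-well qHTS; infected RBCs 0.3% parasitemia/2.5% Hct final; cpd 72 h 37 C 5% CO2; lysis buffer + SYBR Green I, o/n RT dark; FI 485/535; norm. to 0.29 uM artemisinin and DMSO, plate-stack corrected.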
# [16] = qHTS profiling for inhibitors of Plasmodium falciparum (HB3) proliferation (AID 743324; active means well fitted curve in the direction sought with a large enough effect; an effect the other way counts as inactive or inconclusive;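 further: 100% = DMSO vehicle wells and 0% = artemisinin-treated control wells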); conditions: Plasmodium falciparum HB3 blood-stage proliferation; at 28.7 µM (top of the series)
# Outline: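 SYBR Green fluorescence (485 ex/535 em) of lysed cultures, incubated overnight at room temperature in the dark, quantifies parasite DNA. Infected erythrocytes at 0.3% parasitemia and 2.5% hematocrit were exposed 72 h; values normalized to DMSO and 0.29 uM artemisinin controls.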
# [17] = Ebola virus entry assay, green fluorescence channel; remark: listed apart in the source
# [18] = Ebola virus entry assay, ratio channel readout
# Wherever efficacy is given: 0% is about no effect.
# T1 sequence (P35557 whole entry, looked up): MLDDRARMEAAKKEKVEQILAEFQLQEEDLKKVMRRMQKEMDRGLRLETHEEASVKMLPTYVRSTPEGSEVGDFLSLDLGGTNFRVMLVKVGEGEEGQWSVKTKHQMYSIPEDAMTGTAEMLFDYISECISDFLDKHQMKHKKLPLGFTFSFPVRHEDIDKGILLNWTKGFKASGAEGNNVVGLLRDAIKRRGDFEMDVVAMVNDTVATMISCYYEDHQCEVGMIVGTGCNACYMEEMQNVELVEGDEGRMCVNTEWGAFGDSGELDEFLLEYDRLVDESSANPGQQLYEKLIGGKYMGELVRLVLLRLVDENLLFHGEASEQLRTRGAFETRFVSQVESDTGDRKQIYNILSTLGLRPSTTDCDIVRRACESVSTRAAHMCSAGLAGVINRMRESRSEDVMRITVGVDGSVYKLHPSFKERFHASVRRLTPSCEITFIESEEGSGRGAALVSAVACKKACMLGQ
# T1 sequence (Q14397 whole entry, looked up): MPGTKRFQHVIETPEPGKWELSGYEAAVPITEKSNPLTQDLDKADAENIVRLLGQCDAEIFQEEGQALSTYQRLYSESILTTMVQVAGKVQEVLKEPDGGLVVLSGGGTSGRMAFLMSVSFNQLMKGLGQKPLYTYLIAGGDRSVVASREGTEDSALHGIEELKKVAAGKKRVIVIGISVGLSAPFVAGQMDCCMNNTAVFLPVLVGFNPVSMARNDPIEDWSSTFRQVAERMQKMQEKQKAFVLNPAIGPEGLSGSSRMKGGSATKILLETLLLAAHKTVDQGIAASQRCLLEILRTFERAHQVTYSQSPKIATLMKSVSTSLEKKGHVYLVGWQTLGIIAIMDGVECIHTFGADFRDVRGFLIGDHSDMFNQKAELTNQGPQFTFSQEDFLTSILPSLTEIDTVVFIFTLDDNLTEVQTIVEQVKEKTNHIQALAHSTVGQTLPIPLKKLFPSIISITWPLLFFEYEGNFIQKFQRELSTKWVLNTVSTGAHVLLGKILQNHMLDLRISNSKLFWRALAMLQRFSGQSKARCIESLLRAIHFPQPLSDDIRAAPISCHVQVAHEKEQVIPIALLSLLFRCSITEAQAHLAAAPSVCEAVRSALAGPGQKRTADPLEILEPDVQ
compound,measurement,setting,value
Cc1cccc(C)c1NC(=O)CN1CCCC1=O,outcome,[1],inactive
same,outcome,[2],inactive
same,outcome,[3],inactive
same,max response,[4],12.6% (inactive)
same,"parasite growth, % of DMSO control",[5],101%
same,"parasite growth remaining, % of DMSO control (lower = more inhibition)",[6],99.6%
same,"growth, % of control",[7],89.5%
same,efficacy,[8],-15.1% (inactive)
same,outcome,[9],inactive
same,outcome,[10],inactive
same,outcome,[11],inactive
NCCc1cc(O)c(O)cc1O,max response,[4],0.974% (inactive)
same,efficacy,[8],-42% (inactive)
same,AC50,[9],25.1 µM (active)
same,outcome,[10],inactive
same,outcome,[11],inactive
CC1NCCOC1c1ccccc1 (configuration not stated),max response,[4],1.41% (inactive)
same,efficacy,[8],-41.7% (inactive)
same,outcome,[9],inactive
same,outcome,[10],inactive
same,outcome,[11],inactive
CC(C)=CC1C(C(=O)OCc2cccc(Oc3ccccc3)c2)C1(C)C (configuration not stated),max response,[4],5.27% (inactive)
same,efficacy,[8],-13.4% (inactive)
same,outcome,[9],inactive
same,outcome,[10],inactive
same,outcome,[11],inactive
CC(=O)Nc1cc([As](=O)(O)O)ccc1O,max response,[4],0.387% (inactive)
same,efficacy,[8],15.5% (inactive)
same,outcome,[9],inactive
same,outcome,[10],inactive
same,outcome,[11],inactive
CC[N+]1(C)CCCC(OC(=O)C(O)(c2ccccc2)c2ccccc2)C1 (configuration not stated),max response,[4],-8.23% (inactive)
same,efficacy,[8],26% (inactive)
same,outcome,[9],inactive
same,outcome,[10],inactive
same,outcome,[11],inactive
CCN(CC)CCOC(=O)C(O)(c1ccccc1)c1ccccc1,max response,[4],-7.9% (inactive)
same,efficacy,[8],-15.5% (inactive)
same,outcome,[9],inactive
same,outcome,[10],inactive
same,outcome,[11],inactive
CC[N+](CC)(CC)CC,max response,[4],-4.6% (inactive) and 7.33% (inactive)
same,efficacy,[8],-18.6% (inactive)
same,outcome,[9],inactive
same,outcome,[10],inactive
same,outcome,[11],inactive
Clc1cccc(N2CCNCC2)c1,max response,[4],0.639% (inactive)
same,efficacy,[8],26.6% (inactive)
same,outcome,[9],inactive
same,outcome,[10],inactive
same,outcome,[11],inactive
CCN(CC)C(=O)N[C@@H]1C=C2c3cccc4[nH]cc(c34)C[C@@H]2N(C)C1,Potency,[4],20 µM (active)
same,efficacy,[8],16% (inactive)
same,outcome,[9],inactive
same,outcome,[10],inactive
same,outcome,[11],inactive
OCCOc1ccccc1,max response,[4],3.27% (inactive) and 3.36% (inactive)
same,max response,[12],-3.53% (inactive) and -2.57% (inactive) and -13.5% (inactive)
same,Potency,[13],inactive
same,efficacy,[8],-12.5% (inactive)
same,outcome,[9],inactive
same,outcome,[10],inactive
same,outcome,[11],inactive
Cc1sc2c(c1C)C(c1ccc(Cl)cc1)=N[C@@H](CC(=O)OC(C)(C)C)c1nnc(C)n1-2,max response,[4],-19.5% (inactive)
same,remaining parasite growth % (stronger effect = lower value),[14],4.84%
same,"activity, percent of control",[15],14.6%
same,"remaining proliferation (% of control), lower = more inhibition",[16],-1.43%
same,"parasite growth, % of DMSO control",[5],16.3%
same,"parasite growth remaining, % of DMSO control (lower = more inhibition)",[6],24.4%
same,"growth, % of control",[7],12.7%
C[C@H]1O[C@@H](O[C@H]2[C@@H](O)C[C@H](O[C@H]3[C@@H](O)C[C@H](O[C@H]4CC[C@@]5(C)[C@H](CC[C@@H]6[C@@H]5CC[C@]5(C)[C@@H](C7=CC(=O)OC7)CC[C@]65O)C4)O[C@@H]3C)O[C@@H]2C)C[C@H](O)[C@@H]1O,max response,[4],-3.93% (inactive)
same,Potency,[12],0.0562 µM (active)
same,efficacy,[8],-46.6% (inactive)
same,AC50,[9],1.41 µM (active)
same,AC50,[10],0.708 µM (active)
COC[C@@H](NC(C)=O)C(=O)NCc1ccccc1,"parasite growth, % of DMSO control",[5],371%
same,"parasite growth remaining, % of DMSO control (lower = more inhibition)",[6],113%
same,"growth, % of control",[7],737%
same,efficacy,[8],-31.5% (inactive)
same,outcome,[9],inactive
same,outcome,[10],inactive
same,outcome,[11],inactive
Oc1cc(Cl)ccc1Oc1ccc(Cl)cc1Cl,remaining parasite growth % (stronger effect = lower value),[14],0.738%
same,"activity, percent of control",[15],2.03%
same,"remaining proliferation (% of control), lower = more inhibition",[16],1.17%
same,"parasite growth, % of DMSO control",[5],6.59%
same,"parasite growth remaining, % of DMSO control (lower = more inhibition)",[6],8.79%
same,"growth, % of control",[7],5.41%
same,efficacy,[8],-133% (inactive)
same,AC50,[9],15.8 µM (active)
same,AC50,[10],7.08 µM (active) and 14.1 µM (active)
COc1cc([C@@H]2c3cc4c(cc3[C@H](O)[C@H]3COC(=O)[C@H]23)OCO4)cc(OC)c1OC,max response,[4],11.4% (inactive)
same,remaining parasite growth % (stronger effect = lower value),[14],68.4% and 104%
same,"activity, percent of control",[15],62.7% and 121%
same,"remaining proliferation (% of control), lower = more inhibition",[16],5.53% and 99%
same,"parasite growth, % of DMSO control",[5],11%
same,"parasite growth remaining, % of DMSO control (lower = more inhibition)",[6],89.6%
same,"growth, % of control",[7],6.71%
same,efficacy,[8],25.2% (inactive)
same,AC50,[9],11.2 µM (active)
same,AC50,[10],5.01 µM (active)
CC(C)(C)CC(C)(C)c1ccc(O)cc1,max response,[4],-7.21% (inactive) and 8.2% (inactive)
same,max response,[12],-15.6% (inactive)
same,Potency,[13],inactive
same,efficacy,[8],-38.7% (inactive)
same,AC50,[9],20 µM (active)
same,AC50,[10],17.8 µM (active) and 15.8 µM (active)
Cn1c(CCCC(=O)O)nc2cc(N(CCCl)CCCl)ccc21,max response,[4],-0.45% (inactive)
same,remaining parasite growth % (stronger effect = lower value),[14],92.7%
same,"activity, percent of control",[15],105%
same,"parasite growth, % of DMSO control",[5],97.1%
same,"parasite growth remaining, % of DMSO control (lower = more inhibition)",[6],81.5%
same,"growth, % of control",[7],104%
same,outcome,[17],inactive
same,outcome,[18],inactive
same,outcome,[9],inactive
same,outcome,[10],inactive
same,outcome,[11],inactive
COC[C@H]1OC(=O)c2coc3c2[C@@]1(C)C1=C(C3=O)C2CCC(=O)[C@@]2(C)C[C@H]1OC(C)=O (some centres not stated),outcome,[1],inactive
same,outcome,[2],inactive
same,outcome,[3],inactive
same,max response,[4],9.51% (inactive)
same,remaining parasite growth % (stronger effect = lower value),[14],74.1%
same,"activity, percent of control",[15],57.9%
same,"remaining proliferation (% of control), lower = more inhibition",[16],74%
CC(CCc1ccccc1)NC(C)C(O)c1ccc(O)cc1 (configuration not stated),outcome,[1],inactive
same,outcome,[2],inactive
same,outcome,[3],inactive
same,max response,[4],2.74% (inactive) and 19.3% (inactive)
same,efficacy,[8],36.4% (inactive)
same,AC50,[9],35.5 µM (active)
same,AC50,[10],35.5 µM (active)

# From PubChem BioAssay (NCATS)
